These results are taken from PubChem BioAssay (NCATS).

Assay [1] in a line: AP1 Signaling Pathway (AID 357). Also: % is scaled to controls: 0 for no effect and ±100 for the full control effect. The procedure, abridged:
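AP-1-bla ME-180 cells with beta-lactamase reporter under AP-1 response element, stimulated with EC50 EGF; compounds titrated, 5 hours at 37 degrees Celsius. CCF4 read at 460/530 nm ratio; positive and negative modulators judged by AC50.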

Assay [2] can be described thus: NFAT Signaling Pathway (AID 444).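 Also: carbachol stimulus at about its EC50 of 1 µM final; % is scaled to controls: 0 for no effect and ±100 for the full control effect.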 To be noted: Jurkat NFAT-bla M1, carbachol, beta-lactamase ratio, 5 h; at 17.2 µM (top of the series) unless noted. The procedure, abridged: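 Jurkat cells carrying an NFAT-driven β-lactamase reporter and co-transfected muscarinic M1 receptor were treated with compound plus carbachol (1 uM final, an EC50 level) for 5 h at 37 °C. CCF4 loading followed for 1 h at RT; 460/530 nm ratio gave %activity.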

The nature of assay [3]: Stat Signaling Pathway (AID 446).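 Also: ME-180 cervical cancer cells given 40 pM IL-6 alongside compound; SIE-controlled beta-lactamase reporter measured as 460/530 nm FRET emission ratio; % is scaled to controls: 0 for no effect and ±100 for the full control effect.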 The procedure, abridged: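 ME-180 cells carrying a SIE-driven beta-lactamase reporter are stimulated with 40 pM IL-6 for 5 h at 37C in the presence of compound. The 460/530 nm FRET substrate ratio is read after 2.5 h at RT. Data are normalised to 300 pM IL-6 and to 125 nM JAK inhibitor controls.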
The target of assay [4] is Glucocorticoid receptor (Homo sapiens) (UniProt P04150). Put plainly: GR-GFP Redistribution (AID 450;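 active = compounds whose dose series gives a full or clear partial fitted curve of increased nuclear translocation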; also: potency is read from the fitted curve at half-maximal effect). To be noted: U2OS GR-GFP nuclear translocation, laser cytometry, 2 h.
Glucocorticoid receptor (Homo sapiens), sequence (P04150 whole entry, looked up, the tested form may be a part): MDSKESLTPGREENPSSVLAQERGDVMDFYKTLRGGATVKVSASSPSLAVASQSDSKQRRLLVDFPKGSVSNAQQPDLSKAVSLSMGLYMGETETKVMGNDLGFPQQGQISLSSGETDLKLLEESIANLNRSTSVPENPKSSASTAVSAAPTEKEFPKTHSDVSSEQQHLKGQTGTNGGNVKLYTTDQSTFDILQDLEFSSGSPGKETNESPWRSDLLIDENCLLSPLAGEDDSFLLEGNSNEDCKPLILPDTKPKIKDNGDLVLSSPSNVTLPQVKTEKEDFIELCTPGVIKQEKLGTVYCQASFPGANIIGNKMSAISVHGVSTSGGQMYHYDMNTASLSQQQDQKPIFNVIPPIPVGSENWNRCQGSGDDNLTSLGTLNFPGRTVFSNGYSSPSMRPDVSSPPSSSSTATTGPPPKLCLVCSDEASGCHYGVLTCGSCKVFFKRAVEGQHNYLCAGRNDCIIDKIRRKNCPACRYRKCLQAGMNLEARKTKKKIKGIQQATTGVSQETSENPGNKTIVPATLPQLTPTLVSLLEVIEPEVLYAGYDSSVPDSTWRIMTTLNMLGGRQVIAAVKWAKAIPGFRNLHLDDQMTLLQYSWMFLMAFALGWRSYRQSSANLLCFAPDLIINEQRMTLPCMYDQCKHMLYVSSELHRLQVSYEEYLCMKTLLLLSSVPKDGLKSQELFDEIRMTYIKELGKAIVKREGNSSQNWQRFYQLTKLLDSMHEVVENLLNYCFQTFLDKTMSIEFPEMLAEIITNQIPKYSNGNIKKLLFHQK
For assay [5], the target named is Cytochrome P450 1A2 (Homo sapiens) (UniProt P05177). Nature of the assay: p450-cyp1a2 (AID 410; calls by dose curve; also: potency is read from the fitted curve at half-maximal effect). The procedure, abridged: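 Luminescent readout of luciferin formed from Luciferin-ME by human CYP1A2; data normalized against complete inhibition by 57 uM furafylline. Enzyme 20nM, substrate 100uM at Km, 100mM KPO4 buffer, 60 min reaction at room temperature.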
Cytochrome P450 1A2 (Homo sapiens), sequence (P05177 whole entry, looked up): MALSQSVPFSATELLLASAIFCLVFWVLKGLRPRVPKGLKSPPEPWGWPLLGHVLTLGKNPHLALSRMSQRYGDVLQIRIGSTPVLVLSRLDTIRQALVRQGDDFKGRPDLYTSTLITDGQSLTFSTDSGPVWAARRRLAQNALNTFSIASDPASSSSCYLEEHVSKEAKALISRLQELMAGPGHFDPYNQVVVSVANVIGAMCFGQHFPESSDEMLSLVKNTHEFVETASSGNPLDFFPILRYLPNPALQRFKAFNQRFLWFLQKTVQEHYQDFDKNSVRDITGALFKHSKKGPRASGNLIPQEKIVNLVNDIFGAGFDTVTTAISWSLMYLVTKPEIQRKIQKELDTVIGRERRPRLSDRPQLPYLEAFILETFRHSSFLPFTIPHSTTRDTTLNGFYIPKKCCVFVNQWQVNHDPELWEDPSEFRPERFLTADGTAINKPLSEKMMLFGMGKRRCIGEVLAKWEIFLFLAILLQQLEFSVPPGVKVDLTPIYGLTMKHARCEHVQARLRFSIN
The target of assay [6] is Glucocorticoid receptor (Homo sapiens) (UniProt P04150). Put plainly: GR-EFC Redistribution (AID 451; calls by dose curve; also: potency is read from the fitted curve at half-maximal effect). As to conditions: CHO-K1 GR-EFC translocation, beta-gal luminescence, 2 h. The procedure, abridged:
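CHO-K1 cells stably expressing nuclear-localized β-gal enzyme acceptor and GR fused C-terminally to the enzyme donor fragment; ligand-driven nuclear translocation restores β-gal by complementation. Compounds titrated up to 46 uM final, 2 h at 37 °C; luminescence read.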

Assay [7] addresses Mitogen-activated protein kinase 10 (Mus musculus) (UniProt Q61831). Put plainly: JNK3 AlphaScreen Assay (AID 530).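 Also: kinase came from lysate of stimulated human HepG2 cells; signal reports phosphorylation of biotinylated GST-cJun 1-79 at Ser73 with 10 µM ATP; % is scaled to controls: 0 for no effect and ±100 for the full control effect.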 The procedure, abridged:
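Inhibitors reduce antibody binding to phosphorylated biotin-cJun, lowering AlphaScreen luminescence. Lysates from HepG2 cells pre-activated by IL-1beta plus TNF-alpha supplied JNK3; compounds were titrated.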
(Alpha assays give light when donor and acceptor beads are brought close together.)

The target of assay [8] is 3',5'-cyclic-AMP phosphodiesterase 4B (Homo sapiens) (UniProt Q07343). Nature of the assay: qHTS Assay for Inhibitors of PDE-IV (AID 607; active = well fitted activation curve with a large enough effect in the main read-out, with a control signal flat, not every such curve was filed as active; also: % of control where 0% means no effect). The procedure, abridged: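 HEK293 ACTOne cells with CNG channel (1000/well), endogenous PDE4; membrane potential dye, compounds up to 22.9 uM final. Fluorescence Ex 535/Em 590; RO 20-1724 (100 uM final) as reference.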
3',5'-cyclic-AMP phosphodiesterase 4B (Homo sapiens), sequence (Q07343 whole entry, looked up): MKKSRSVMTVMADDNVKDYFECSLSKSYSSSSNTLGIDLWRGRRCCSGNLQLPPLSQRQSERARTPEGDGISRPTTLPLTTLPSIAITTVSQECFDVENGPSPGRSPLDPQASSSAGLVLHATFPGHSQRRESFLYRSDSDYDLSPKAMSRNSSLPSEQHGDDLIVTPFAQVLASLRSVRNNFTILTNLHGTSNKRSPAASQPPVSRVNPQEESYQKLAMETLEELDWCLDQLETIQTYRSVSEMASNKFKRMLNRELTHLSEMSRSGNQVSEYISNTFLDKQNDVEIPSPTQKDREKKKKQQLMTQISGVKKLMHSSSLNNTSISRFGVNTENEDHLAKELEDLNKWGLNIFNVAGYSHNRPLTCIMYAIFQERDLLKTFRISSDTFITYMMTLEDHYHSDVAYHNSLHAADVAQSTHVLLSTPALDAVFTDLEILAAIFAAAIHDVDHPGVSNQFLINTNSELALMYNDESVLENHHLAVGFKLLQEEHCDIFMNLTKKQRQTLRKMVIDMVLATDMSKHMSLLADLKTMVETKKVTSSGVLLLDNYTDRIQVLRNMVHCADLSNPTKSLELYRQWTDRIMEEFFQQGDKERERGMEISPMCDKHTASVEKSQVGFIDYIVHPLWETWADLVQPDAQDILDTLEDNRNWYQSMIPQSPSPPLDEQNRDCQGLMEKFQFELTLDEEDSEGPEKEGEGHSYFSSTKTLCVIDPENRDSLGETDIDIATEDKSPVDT
On the technique in general: qHTS replaces the single test concentration by a dilution series.

The nature of assay [9]: Cell Viability - BJ (AID 421; calls by dose curve;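 also: potency is read from the fitted curve at half-maximal effect; cells exposed to compound for 40 hours at 37 °C before readout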). As to conditions: BJ fibroblast viability, qHTS. The procedure, abridged: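 Normal human BJ foreskin fibroblasts, 1500/well in complete medium, treated 40 hr at 37 °C. Cellular ATP by CellTiter-Glo luminescence; normalized to DMSO and 100 uM tamoxifen, AC50 from Hill fit.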
The nature of assay [10]: Cell Viability - Jurkat (AID 426;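 active = dose-dependent loss of cell ATP signal giving a full or clear fitted curve, ranked by lower potency value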; also: potency is read from the fitted curve at half-maximal effect). To be noted: qHTS. The procedure, abridged:
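qHTS, 1536-well; Jurkat E6-1, 5000 cells/well, complete medium; cpd 40 hr, 37 °C; CellTiter-Glo 20 min RT; luminescence. AC50 by Hill fit.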

Assay [11] can be described thus: Cell Viability - Hek293 (AID 427;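 active = compounds whose dose-response curve shows a full or clear partial loss of cell viability, called from curve shape rather than a numeric limit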;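 also: potency is read from the fitted curve at half-maximal effect; cells exposed to compound for 40 hours at 37 °C before reading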). As to conditions: qHTS. The procedure, abridged: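 HEK293 cells in complete medium were exposed to compound for 40 hr at 37 °C, then cellular ATP was read by CellTiter-Glo luminescence. Data were normalized to DMSO (basal) and 100 uM tamoxifen (100% inhibition), and AC50 came from Hill fits.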
A short description of assay [12]: Cell Viability - HepG2 (AID 433; calls by dose curve;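 also: potency is read from the fitted curve at half-maximal effect; potency for ATP loss meaning cytotoxicity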). As to conditions: qHTS. The procedure, abridged: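 ATP luminescence (CellTiter-Glo) after 40 h compound exposure, 37 °C, HepG2, 1500 cells/well, complete medium. Normalized: DMSO = basal, 100 uM tamoxifen = 100% inhibition. AC50 via standard Hill equation.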
Assay [13] in a line: Cell Viability - MRC5 (AID 434; calls by dose curve;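 also: potency is read from the fitted curve at half-maximal effect; potency reflects cytotoxicity seen as loss of intracellular ATP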). As to conditions: MRC5 lung fibroblast viability, qHTS. The procedure, abridged: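 MRC5 normal human lung fibroblasts (1500/well) were treated with compounds for 40 hr at 37 °C in complete medium, and viable cells were measured as intracellular ATP by CellTiter-Glo luminescence. AC50 came from Hill fits, normalized to DMSO and 100 uM tamoxifen.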

Assay [14] is described as follows: Cell Viability - N2a (AID 540; active = well fitted curve in the direction sought with a large enough effect; an effect the other way counts as inactive or inconclusive;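 also: plate controls were DMSO alone for no effect and tamoxifen control for full effect; nearly all actives have a fitted effect of over 45% in size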). The procedure, abridged:
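Luminescent ATP signal (CellTiter-Glo, 20 min at room temperature) served as the viability read-out after N2a cells were treated with compounds for 40 hours at 37 °C. Concentration-response data were fitted to the Hill equation for AC50.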

The nature of assay [15]: Cell Viability - NIH 3T3 (AID 541; active = well fitted curve in the direction sought with a large enough effect; an effect the other way counts as inactive or inconclusive;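 also: plate controls were DMSO alone for no effect and tamoxifen positive control for full effect; nearly all actives have a fitted effect of over 25% in size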). As to conditions: NIH 3T3 cell viability, qHTS; activity change, negative = cytotoxicity: at 92.2 µM (top of the series). The procedure, abridged: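 Luminescent ATP signal (CellTiter-Glo) served as the viability read-out after NIH 3T3 cells were exposed to compounds over a concentration range for 40 hr at 37 °C. Hill-equation modelling of concentration-response data gave AC50.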

Assay [16] can be described thus: Cell Viability - H-4-II-E (AID 543; active = well fitted curve in the direction sought with a large enough effect; an effect the other way counts as inactive or inconclusive; also: % is scaled to controls: 0 for no effect and ±100 for the full control effect; nearly all actives have a fitted effect of over 35% in size). The procedure, abridged: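 Luminescent ATP signal (CellTiter-Glo) served as the viability read-out, with cytotoxicity seen as a concentration-dependent ATP drop. Cells were treated for 40 hours in complete medium. AC50 values derive from Hill-equation modelling.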
Assay [17] can be described thus: Cell Viability - SH-SY5Y (AID 544; active = well fitted curve in the direction sought with a large enough effect; an effect the other way counts as inactive or inconclusive;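 also: 0% = DMSO alone and -100% = 100 µM tamoxifen; nearly all actives have a fitted effect of over 55% in size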). As to conditions: SH-SY5Y neuroblastoma cell viability; viability change, negative = cytotoxic: at 92.2 µM (top of the series). The procedure, abridged: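 Luminescent ATP read-out (CellTiter-Glo) measures loss of viable SH-SY5Y neuroblastoma cells after 40 hr compound exposure at 37 °C. AC50 values derive from standard Hill modelling of qHTS concentration-response data.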

Assay [18] can be described thus: Cell Viability - Renal Proximal Tubule (AID 545; active = well fitted curve in the direction sought with a large enough effect; an effect the other way counts as inactive or inconclusive;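 also: 0% = DMSO only and -100% = 100 µM tamoxifen; nearly all actives have a fitted effect of over 40% in size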). The procedure, abridged:
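Rat kidney proximal tubule cells, freshly isolated; 1000 cells/well, 5 hr settle, compound 40 hr 37 °C. CellTiter-Glo 20 min RT, luminescence read. AC50 by standard Hill fit.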

Assay [19] is described as follows: Cellular Toxicity (caspase-3) HepG2 (AID 654; active = well fitted curve in the direction sought with a large enough effect; an effect the other way counts as inactive or inconclusive;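 also: cells exposed to compound for 16 hours before reading; 0% = DMSO alone and 100% = caspase signal from 100 µM tamoxifen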). The procedure, abridged:
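Cells plated 5 hr at 37 °C, compound added, incubated 16 hr at 37 °C. Caspase-Glo 3/7 reagent followed, 20 min at room temperature, then luminescence read. Activation scored as signal increase; AC50 from Hill fit.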

Where “and” joins values, the source holds several entries; their conditions need not be identical. Equal values may be shown once. Unmarked numbers belong to inactive results. Records with an inconclusive call do not appear. Calls of active or inactive are those of the source. Unless noted, calls follow the shape of the dose curve; as a rule, active = well fitted curve in either direction with a large enough effect (not every such curve was filed as active); inconclusive = small, poorly fitted or top-dose-only effect, or another doubt; inactive = flat fitted curve, though single readings scatter. Bounds are passed on as bounds.

As for `C[N+]12CCC(CC1)C(OC(=O)C(O)(c1ccccc1)c1ccccc1)C2` (configuration not stated), the outcome in assay [1] and in [3] was inactive. In assay [2], the activity change, negative = inhibition is -83.7% (active). For the same compound, in [4], the Potency is above 20.6 µM.
As to `CC(O)Cn1cnc2c1c(=O)n(C)c(=O)n2C` (configuration not stated), the compound was called inactive in assay [1] and in assay [3]. Further, the activity change, negative = inhibition in assay [2] was 10.8%.
Regarding `O=C1C(CCS(=O)c2ccccc2)C(=O)N(c2ccccc2)N1c1ccccc1` (configuration not stated), the compound was called inactive in assay [1], in assay [3] and in [8]. For the same compound, the Potency entry in assay [5] and in assay [7] was “inactive” throughout. In addition, in [2], the activity change, negative = inhibition is -0.885% and -5.88%. For the same compound, the Potency in [4] and in assay [6] was above 20.6 µM each time.
As for `COc1ccc(C(=O)c2ccccc2)c(O)c1`, the compound was called inactive in assay [1], in assay [3], in assay [18], in assay [8] and in assay [19]. Moreover, the Potency in assay [5] is 1.58 µM (active); in assay [9], above 92 µM; in assay [10], above 92 µM; in assay [11], above 92 µM; in assay [12], above 92 µM; in assay [13], above 92 µM. Moreover, the Potency in [4] and in assay [6] was above 20.6 µM throughout. Moreover, the activity change, negative = inhibition in assay [2] is -6.2%. Moreover, the Potency result in [7], in assay [14] and in assay [16] was “inactive” in each case. Moreover, the activity change, negative = cytotoxicity in assay [15] is -13.4%. In assay [17], the viability change, negative = cytotoxic was -8.89%.
`CCCCNc1ccc(C(=O)OCCOCCOCCOCCOCCOCCOCCOCCOCCOC)cc1`: the result in [1], in assay [3] and in assay [8] was inactive. The Potency result in [5] and in assay [7] was “inactive” in each case. Besides, the activity change, negative = inhibition in assay [2] was -6.05%. For the same compound, the Potency in [4] and in [6] was above 20.6 µM in each case.
Take `CCCc1ncc(C[n+]2ccccc2C)c(N)n1`: the call in [1], in assay [3] and in assay [8] was inactive. Moreover, the Potency result in assay [5] and in assay [7] was “inactive” each time. In addition, in assay [2], the activity change, negative = inhibition was -11.4%. Moreover, the Potency in assay [4] and in assay [6] was above 20.6 µM in each case.
As for `COc1ccc(C(Cl)=C(c2ccc(OC)cc2)c2ccc(OC)cc2)cc1`, the call in [1], in assay [3], in assay [18] and in assay [19] was inactive. Further, the Potency entry in assay [5], in assay [7] and in [14] was “inactive” each time. Besides, the Potency in assay [9] is above 92 µM; in assay [11], above 92 µM; in assay [12], above 92 µM; in [13], above 92 µM; in assay [4] it was above 20.6 µM; in assay [6], above 20.6 µM. In assay [15], the activity change, negative = cytotoxicity was -7.28%. The viability change, negative = cytotoxic in assay [17] is -10.7%.
In the case of `NC(N)=NCc1cccc(I)c1`, the compound was classed as inactive in assay [1], in assay [3] and in assay [8]. Also, the Potency in [5] was 12.6 µM (active); in assay [4], above 46 µM; in [6], above 46 µM. The activity change, negative = inhibition in [2] was -11.1% [at 38 µM]. The Potency result in assay [7] was “inactive”.
Regarding `CC(C)(C)NC[C@H](O)COc1cccc2c1CCCC2=O`, the compound was called inactive in [1], in assay [3] and in [8]. For the same compound, the Potency entry in [5] and in assay [7] was “inactive” each time. In addition, the activity change, negative = inhibition in assay [2] was -6.3% and -2.31%. Besides, the Potency in assay [4] and in [6] was above 20.6 µM each time.
On to `CCOC(=O)c1ccc(N)cc1`, for which the call in assay [1], in assay [3] and in assay [8] was inactive. Moreover, the Potency in [5] was 2 µM (active); in assay [4], above 20.6 µM; in [6] it was above 20.6 µM. Further, the activity change, negative = inhibition in assay [2] was -2.56%. Moreover, in assay [7], the Potency result was “inactive”.
Regarding `CN1CCC[C@@H]1CCO[C@](C)(c1ccccc1)c1ccc(Cl)cc1`, the result in assay [1], in assay [3] and in assay [8] was inactive. In addition, the Potency result in assay [5] and in [7] was “inactive” throughout.
With `Nc1ccc(C(=O)NCC(=O)O)cc1`, the outcome in assay [1], in [3] and in [8] was inactive. The Potency entry in [5] is “inactive”. Further, in assay [2], the activity change, negative = inhibition was 3.72%. Besides, the Potency in assay [4] and in assay [6] was above 20.6 µM in each case.
Regarding `CCN(CC)CCNc1ccc(CO)c2sc3ccccc3c(=O)c12`, the result in assay [1] and in assay [8] was inactive. The Potency was 0.126 µM (active) in [5], above 20.6 µM in [4] and above 20.6 µM in assay [6]. The activity change, negative = inhibition in assay [2] was -29.8%. The Potency result in [7] is “inactive”.
Take `CCCN(CCC)S(=O)(=O)c1ccc(C(=O)O)cc1`: the compound was called inactive in [1], in assay [3], in assay [18], in assay [8] and in [19]. The Potency entry in assay [5], in assay [7], in assay [14] and in assay [16] was “inactive” throughout. In addition, the Potency was above 92 µM in assay [9]; above 92 µM in assay [10]; above 92 µM in assay [11]; above 92 µM in [12]; above 92 µM in assay [13]; above 20.6 µM in assay [4]. In addition, the Potency in [6] is above 20.6 µM. Moreover, the activity change, negative = inhibition in [2] was 1.18% and -1.81%. Moreover, in assay [15], the activity change, negative = cytotoxicity is -2.58%. The viability change, negative = cytotoxic in assay [17] is -4.3%.
